{
  "source": "the supplement of paper PMC6555819",
  "test_in_all_cases": "PBM binding z-score (relative to random genomic background probes); higher = stronger binding; sequences stand for … in GC…GCGATTGACAGCGTAGAATGAAGG",
  "key": {"[1]": {"tested_on": "RARb homodimer (NR concentration 270 nM)", "how_it_was_run": "(§1)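 Binding z-scores were set against random background probes. The data came from custom Agilent 4×180K protein-binding microarrays carrying double-stranded probes with 34-nt variable regions, incubated 1 h with ligand-free nuclear receptor dimers. Partner-specific antibodies detected binding, and scanned fluorescence was regression-normalized.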"}, "[2]": {"tested_on": "RARg:RXRa (NR concentration 270 nM, RXRa partner concentration 90 nM)", "how_it_was_run": "as §1"}, "[3]": {"tested_on": "RARg homodimer (NR concentration 270 nM)", "how_it_was_run": "as §1"}, "[4]": {"tested_on": "RXRa DBDmut IVT, anti-RXR (DBD mutation: RXRa K156A/R161A, NR concentration 90 nM)", "how_it_was_run": "as §1"}, "[5]": {"tested_on": "RXRa homodimer (NR concentration 180 nM)", "how_it_was_run": "as §1"}, "[6]": {"tested_on": "THRa:RXRa (NR concentration 90 nM, RXRa partner concentration 90 nM)", "how_it_was_run": "as §1"}, "[7]": {"tested_on": "THRa homodimer (NR concentration 90 nM)", "how_it_was_run": "as §1"}, "[8]": {"tested_on": "VDR homodimer (NR concentration 270 nM)", "how_it_was_run": "as §1"}},
  "data": [
    {"sequence": "CCAGACAGATGAGAAGGTAACTCAGCCTCGATTA", "values": [
      {"measurement": "PBM binding z-score", "setting": "[1]", "result": -0.0918},
      {"measurement": "PBM binding z-score", "setting": "[2]", "result": 0.0576},
      {"measurement": "PBM binding z-score", "setting": "[3]", "result": 0.416},
      {"measurement": "PBM binding z-score", "setting": "[4]", "result": 0.092},
      {"measurement": "PBM binding z-score", "setting": "[5]", "result": 0.0859},
      {"measurement": "PBM binding z-score", "setting": "[6]", "result": 0.0683},
      {"measurement": "PBM binding z-score", "setting": "[7]", "result": 0.259},
      {"measurement": "PBM binding z-score", "setting": "[8]", "result": 0.296}
    ]},
    {"sequence": "CCTCGGAGGACTACAGGAGGTCAGAGCTGCCAGA", "values": [
      {"measurement": "PBM binding z-score", "setting": "[1]", "result": 2.9},
      {"measurement": "PBM binding z-score", "setting": "[2]", "result": 2.37},
      {"measurement": "PBM binding z-score", "setting": "[3]", "result": 2.06},
      {"measurement": "PBM binding z-score", "setting": "[4]", "result": -0.895},
      {"measurement": "PBM binding z-score", "setting": "[5]", "result": 1.93},
      {"measurement": "PBM binding z-score", "setting": "[6]", "result": 2.55},
      {"measurement": "PBM binding z-score", "setting": "[7]", "result": 0.263},
      {"measurement": "PBM binding z-score", "setting": "[8]", "result": 0.359}
    ]},
    {"sequence": "TCGAGTAGGTTAGGGGCATACAGAATGGCGTCGA", "values": [
      {"measurement": "PBM binding z-score", "setting": "[1]", "result": 0.759},
      {"measurement": "PBM binding z-score", "setting": "[2]", "result": 0.546},
      {"measurement": "PBM binding z-score", "setting": "[3]", "result": 0.52},
      {"measurement": "PBM binding z-score", "setting": "[4]", "result": 0.367},
      {"measurement": "PBM binding z-score", "setting": "[5]", "result": 1},
      {"measurement": "PBM binding z-score", "setting": "[6]", "result": 0.925},
      {"measurement": "PBM binding z-score", "setting": "[7]", "result": 0.135},
      {"measurement": "PBM binding z-score", "setting": "[8]", "result": 0.73}
    ]},
    {"sequence": "TCTTGTAGATCAGCAGGTTAAGGAAGCTGGCCAA", "values": [
      {"measurement": "PBM binding z-score", "setting": "[1]", "result": 0.142},
      {"measurement": "PBM binding z-score", "setting": "[2]", "result": 0.132},
      {"measurement": "PBM binding z-score", "setting": "[3]", "result": -0.17},
      {"measurement": "PBM binding z-score", "setting": "[4]", "result": 0.474},
      {"measurement": "PBM binding z-score", "setting": "[5]", "result": 0.329},
      {"measurement": "PBM binding z-score", "setting": "[6]", "result": 0.266},
      {"measurement": "PBM binding z-score", "setting": "[7]", "result": -0.666},
      {"measurement": "PBM binding z-score", "setting": "[8]", "result": -0.598}
    ]},
    {"sequence": "TAGCCAAGGTCATGGGCCAGTATACCACGCGAAC", "values": [
      {"measurement": "PBM binding z-score", "setting": "[1]", "result": 4.04},
      {"measurement": "PBM binding z-score", "setting": "[2]", "result": 6.18},
      {"measurement": "PBM binding z-score", "setting": "[3]", "result": 6.1},
      {"measurement": "PBM binding z-score", "setting": "[4]", "result": 1.93},
      {"measurement": "PBM binding z-score", "setting": "[5]", "result": 6.11},
      {"measurement": "PBM binding z-score", "setting": "[6]", "result": 3.89},
      {"measurement": "PBM binding z-score", "setting": "[7]", "result": 2.68},
      {"measurement": "PBM binding z-score", "setting": "[8]", "result": 2.65}
    ]},
    {"sequence": "GCGACTGGGGCATCAGCAGTTTACCATAACTTAA", "values": [
      {"measurement": "PBM binding z-score", "setting": "[1]", "result": 0.541},
      {"measurement": "PBM binding z-score", "setting": "[2]", "result": 0.124},
      {"measurement": "PBM binding z-score", "setting": "[3]", "result": 0.341},
      {"measurement": "PBM binding z-score", "setting": "[4]", "result": 0.507},
      {"measurement": "PBM binding z-score", "setting": "[5]", "result": 0.0851},
      {"measurement": "PBM binding z-score", "setting": "[6]", "result": 0.0532},
      {"measurement": "PBM binding z-score", "setting": "[7]", "result": -0.343},
      {"measurement": "PBM binding z-score", "setting": "[8]", "result": 0.258}
    ]},
    {"sequence": "GATACAGGGTCAGCTAGAGGCCAGAGTGTGGAAA", "values": [
      {"measurement": "PBM binding z-score", "setting": "[1]", "result": 3.67},
      {"measurement": "PBM binding z-score", "setting": "[2]", "result": 6.74},
      {"measurement": "PBM binding z-score", "setting": "[3]", "result": 4.74},
      {"measurement": "PBM binding z-score", "setting": "[4]", "result": 1.34},
      {"measurement": "PBM binding z-score", "setting": "[5]", "result": 4.41},
      {"measurement": "PBM binding z-score", "setting": "[6]", "result": 3.15},
      {"measurement": "PBM binding z-score", "setting": "[7]", "result": 0.703},
      {"measurement": "PBM binding z-score", "setting": "[8]", "result": 0.787}
    ]}
  ]
}
